Laboratory results from PubChem BioAssay (EPA / NIEHS).
Active and inactive are the calls of the source. The calls were made as follows: active = hit-call score of the fitted dose curve at least 0.9, where 1 is the maximum; inactive = score below 0.9.

Read-out: Vascular endothelial growth factor receptor 2 (Homo sapiens) (UniProt P35968)
Experiment: BSK_4H_VEGFRII: BioMAP Diversity Plus: 4H Assay for Vascular endothelial growth factor receptor 2 (VEGFR2) Biomarker Activity (AID 2283031)
Settings: primary human endothelial cells (HUVEC); actives raise or lower the signal
Procedure: BSK_4H is a cell-based, multiplexed-readout assay that uses umbilical vein endothelium, a human vascular primary cell, with measurements taken at 24 hours after chemical dosing in a 96-well plate.BSK_4H_VEGFRII is an assay component measured in the BSK_4H assay. It measures VEGFRII antibody related to regulation of gene expression using ELISA technology.Data from the assay component BSK_4H_VEGFRII was analyzed into 1 assay endpoint. This assay endpoint, BSK_4H_VEGFRII, was analyzed with bidirectional fitting relative to DMSO as the negative control and baseline of activity. Using a type of binding reporter, gain or loss-of-signal activity can be used to understand changes in the signaling as they relate to the gene KDR. Furthermore, this assay endpoint can be referred to as a primary readout, because this assay has produced multiple assay endpoints where this one serves a signaling function. To generalize the intended target to other relatable targets, this assay endpoint is annotated to the kinase intended target family, where the subfamily is receptor tyrosine kinase.
The levels of cell surface (or secreted, indicated by the prefix "s") biomarker endpoints were measured by ELISA. Overt cytotoxicity to cells in confluent adherent cultures (all systems other than the BT system) was assessed by measuring total protein levels using sulforhodamine B (SRB) staining in parallel cultures at the time of biomarker measurements, indicated as SRB endpoints. For proliferation assays for adherent cell types, individual cell types are cultured at sub-confluence and relative cell numbers quantified by SRB staining at time points optimized for each system (48 h: 3C and CASM3C systems; 72 h: BT and HDF3CGF systems; 96 h: SAg system). SRB was performed by staining cells with 0.1% SRB after fixation with 10% TCA and reading wells at 560 nm.Viability and proliferation of PBMC (T cells) was quantified by Alamar Blue reduction for the SAg and BT systems. For PBMC viability (referred to as PBMC Cytotoxicity within the assay endpoint names), cells were plated (75,000/well in a 96-well plate) and then chemical samples added for 1 h before addition of activators, SEB and TSST-1 (20 ng/mL final concentration each). Cells were incubated for 90 h. Then, Alamar Blue (20 uL/well) (Invitrogen, Cat DAL1100) was added for 6 h, and the plates were read with a fluorescence microplate reader at 546/580 nm (excitation/emission). For PBMC proliferation, cells were plated and activated as above but incubated for only 16 h prior to addition of Alamar Blue. Plates were read after 6 h.

SMILES | outcome | AC50
CCCN(C1CCN(C(=O)C2CCNCC2)CC1)[C@@H]1CCc2ccc(OC)cc2C1 | inactive | –
O=C1CCC(N2C(=O)c3ccccc3C2=O)C(=O)N1 (stereo not given) | inactive | –
Nc1ccc(Nc2ccccc2)cc1 | inactive | –
CCOC(=O)CC(CC(=O)OCC)(OC(C)=O)C(=O)OCC | inactive | –
CCCCC(CC)COC(=O)c1ccc(C(=O)OCC(CC)CCCC)cc1 (stereo not given) | inactive | –
CCOCCOCCOCCO | inactive | –
O=C(O)c1cc(N=Nc2ccc(S(=O)(=O)Nc3ccccn3)cc2)ccc1O | inactive | –
CNCc1ccc(NC(=O)c2c[nH]c3c2C(=O)CCC3)cc1 | inactive | –
CCOC(=O)COc1ccc2c(c1)CC(NCC(O)c1cccc(Cl)c1)CC2 (stereo not given) | – | 34.5 µM (active)
CC[C@H](C)C(=O)O[C@H]1C[C@@H](C)C=C2C=C[C@H](C)[C@H](CC[C@@H]3C[C@@H](O)CC(=O)O3)[C@H]21 | – | 27.3 µM (active)
COc1cccc(-c2ccc(/C=C\CN3CCCCCC3)cc2Cl)c1 | – | 32.6 µM (active)
O=P(OC(CCl)CCl)(OC(CCl)CCl)OC(CCl)CCl | inactive | –
CCC(C)(C)C(=O)O[C@H]1C[C@@H](C)C=C2C=C[C@H](C)[C@H](CC[C@@H]3C[C@@H](O)CC(=O)O3)[C@H]21 | – | 26.9 µM (active)
Cc1ccc(S(=O)(=O)O)cc1C | inactive | –
CC[C@H]1OC(=O)[C@H](C)[C@@H](O[C@H]2C[C@@](C)(OC)[C@@H](O)[C@H](C)O2)[C@H](C)[C@@H](O[C@@H]2O[C@H](C)C[C@H](N(C)C)[C@H]2O)[C@](C)(O)C[C@@H](C)C(=O)[C@H](C)[C@@H](O)[C@]1(C)O | inactive | –
O=C(NS(=O)(=O)/C=C/c1ccccc1)c1ccc(F)cc1Cl | inactive | –
C=CCCCCCCCCC(=O)O | inactive | –
COc1ccc(/C=C/S(=O)(=O)NC(=O)c2ccc(C)cc2Cl)cc1 | inactive | –
O=C(O)CC(O)C(=O)O (stereo not given) | inactive | –
O=C(CCCCCCCCc1cccnc1)N1CCC(C=C(c2ccccc2)c2ccccc2)CC1 | – | 8 µM (active)

SMILES | outcome | AC50
CCCCCCCCO | inactive | –
C1=CCCC=CCCC=CCC1 | inactive | –
Cc1ccc(O)cc1 | inactive | –
COC(=O)c1ccccc1O | inactive | –
Cn1cnc([N+](=O)[O-])c1Sc1ncnc2nc[nH]c12 | inactive | –
CC(=O)OC[C@H]1O[C@@](COC(C)=O)(O[C@H]2O[C@H](COC(C)=O)[C@@H](OC(C)=O)[C@H](OC(C)=O)[C@H]2OC(C)=O)[C@@H](OC(C)=O)[C@@H]1OC(C)=O | inactive | –
Cc1[nH]cnc1C[C@H]1CCc2c(C)c3ccccc3n2C1=O | inactive | –
O=C(O)c1cccc(Oc2ccccc2)c1 | inactive | –
O=C(OC[C@H]1O[C@@H](OC(=O)c2cc(O)c(O)c(OC(=O)c3cc(O)c(O)c(O)c3)c2)[C@H](OC(=O)c2cc(O)c(O)c(OC(=O)c3cc(O)c(O)c(O)c3)c2)[C@@H](OC(=O)c2cc(O)c(O)c(OC(=O)c3cc(O)c(O)c(O)c3)c2)[C@@H]1OC(=O)c1cc(O)c(O)c(OC(=O)c2cc(O)c(O)c(O)c2)c1)c1cc(O)c(O)c(OC(=O)c2cc(O)c(O)c(O)c2)c1 | inactive | –
COC(=O)c1c(Cl)c(Cl)c(C(=O)OC)c(Cl)c1Cl | inactive | –
O=c1n(CC2CO2)c(=O)n(CC2CO2)c(=O)n1CC1CO1 (stereo not given) | inactive | –
CCc1cc(SCc2sc(-c3ccc(C(F)(F)F)cc3)nc2CN2CCN(c3ccc(OC)cc3)CC2)ccc1OCC(=O)O | – | 4.8 µM (active)
CC(C)CCCCCCOC(=O)c1ccc(C(=O)OCCCCCCC(C)C)c(C(=O)OCCCCCCC(C)C)c1 | inactive | –
CC(C)=CCC/C(C)=C\CO | inactive | –
COCCOc1cc2cc(C(=O)NC3CCN(C(C)C)CC3)n(CC(=O)Nc3ccc(Cl)cn3)c2cn1 | inactive | –
CCCCCCCCCCCCc1ccccc1 | inactive | –
Cc1ccc(C)c(O)c1 | inactive | –
C1N2CN3CN1CN(C2)C3 | inactive | –
O=C1OC(=O)C2C3C=CC(C3)C12 (stereo not given) | inactive | –
O=C1CCCCCN1 | inactive | –
